Source: PubChem BioAssay (NCI)
This is part of a sample that, as a whole, favours compounds with a hit. Of some 83,000 tested, about 20% had one in any assay.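 Single-concentration screen, 48 h exposure, 96-well plates. Endpoint: percent growth. Below 10 = active.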 The source made the active and inactive calls.

What follows are compounds tested on PC-3 prostate (assay: NCI-60 one-dose screen, 48 h (100 = growth as untreated, 0 = no growth, -100 = all killed)). Conditions: 10 µM unless noted.

Row | Compound | growth
1 | COc1cc(C(=O)/C=C/c2c(-c3ccc(F)cc3)nc3sccn23)cc(OC)c1OC | 19.9% (inactive)
2 | CCCCCCCCCCCCNC(=S)N/N=C/c1ccccc1O | 69.5% (inactive)
3 | CCCc1cc2cc(-n3nc(C)c4c3CC(C)(C)CC4=O)cc(NC3CCSCC3)c2c(=O)[nH]1 | 55.2% (inactive)
4 | COc1ccc(-c2cc(-c3ccc(OC)c(OC)c3)nc(SCCCCCC(=O)NO)n2)cc1 | 64.5% (inactive)
5 | CCC(C)[C@H](NC(=O)NC(=O)NC(=O)CI)C(=O)OC (stereo partly specified) | 93.3% (inactive)
6 | CCN(CC)c1ccc(/C=C/c2ccc3cc(C)ccc3[n+]2CC)cc1 | -0.319% (active)
7 | N/C(=N\c1nc2ccccc2[nH]1)NC(=O)Cc1cccc2ccccc12 | 80% (inactive)
8 | CC1(C)CC[C@]2(C(N)=O)CC[C@]3(C)C(=CC[C@@H]4[C@@]5(C)C/C(=C/c6ccncc6)C(=O)C(C)(C)[C@@H]5CC[C@]43C)[C@@H]2C1 | -33.5% [100 µM] (active)
9 | Cc1ccc(C2=C/C(=C/c3ccc(Br)cc3)C(=O)N2CCc2ccc(S(N)(=O)=O)cc2)cc1 | 88% (inactive)
10 | Cc1ccc(NCCN2CCCCC2)c2c(=O)c3ccccc3sc12 | 38.2% (inactive)
11 | CC1(C)CC(=O)c2c(ccc(C(=O)C[C@@H](N)CO)c2N)O1 | 24.7% (inactive)
12 | CCCCC1COc2cccc3c2N1C=C/C3=C\C(=O)n1ccc2ccccc21 (stereo unspecified) | 65.9% (inactive)
13 | CC(C)CSc1ncnc2nc[nH]c12 | 81.7% (inactive)
14 | CC1(C)CC[C@]2(C(=O)O)CC[C@]3(C)C(=CC[C@@H]4[C@@]5(C)C/C(=C/c6cccnc6)[C@H](O)C(C)(C)[C@@H]5CC[C@]43C)[C@@H]2C1 | 4.87% [100 µM] (active)
15 | COc1ccc(C=C2c3ccccc3-c3ccccc32)cc1 | 63.6% (inactive)
16 | C#C[C@]1(O)CC[C@H]2[C@@H]3CC=C4c5nc(Nc6ccc(OC)cc6OC)sc5CC[C@]4(C)[C@H]3CC[C@@]21C | -3.17% (active)

Row | Compound | growth
17 | CCOC(=O)c1nn(C2CCCCO2)c2ccc(NC(=O)CSc3nc4ccccc4c(=O)[nH]3)cc12 (stereo unspecified) | 105% (inactive)
18 | O=c1[nH]cnc2c1ccn2C1OC(CO)C(O)C1O (stereo unspecified) | 36.3% (inactive)
19 | CCOC(=O)C(=Cc1ccccc1[N+](=O)[O-])C(=O)OCC | 47% (inactive)
20 | Cc1cc(C)c(S(=O)(=O)/N=c2/n(-c3ccccc3)nc3n2CCN3C2=NCCN2)c(C)c1 | 69.5% (inactive)
21 | COC(=O)c1cc2c(=O)[nH]cc3c2c(n1)CCC3 | 93.6% (inactive)
22 | Cn1cc(-c2noc(C(=O)c3cn(C)c4ncccc34)n2)c2ccccc21 | 87% (inactive)
23 | O=c1cc(-c2ccccc2)oc2cc(OCc3cn(Cc4ccc(F)cc4)nn3)cc(O)c12 | 76% [100 µM] (inactive)
24 | Cc1ccc(Cn2c(O)c(N=NC(=O)c3ccc(S(N)(=O)=O)cc3)c3ccccc32)cc1 | 94.5% (inactive)
25 | CC[C@]12C=CCN3CC[C@@]4(c5ccc(OC)cc5N(C)[C@H]4[C@@](O)(C(=O)OC)[C@@H]1OC(=O)CCC(=O)O[C@H]1CC[C@H]4[C@@H]5CCC6=CC(=O)CC[C@@H]6[C@H]5CC[C@]14C)[C@@H]32 | 11.3% [100 µM] (inactive)
26 | CCC(Br)(CC)C(=O)c1ccc(OCC(=O)O)c(Cl)c1Cl | 108% (inactive)
27 | Oc1c(CNCCNCc2cc(Cl)cc(Cc3ccccc3)c2O)cc(Cl)cc1Cc1ccccc1 | 40.9% (inactive)
28 | CCc1ccc(-c2ccc(COc3ccc(CC4SC(=O)NC4=O)cc3)cc2)cc1 (stereo unspecified) | 65.6% (inactive)
29 | Cn1cc(-c2noc(-c3cn(C)c4ncc(F)cc34)n2)c2ccccc21 | 71.7% (inactive)
30 | Clc1ccc2nc(-c3ccc(-c4ccc(/C=N/NC5=NCCN5)cc4)s3)cn2c1 | 89.4% (inactive)
31 | CC(C)CCSc1nc(N)nc2nc[nH]c12 | 93.7% (inactive)
